High-throughput results from PubChem BioAssay.
HT1080 IDH1KD tx: qHTS for induction of synthetic lethality in tumor cells producing 2HG: qHTS for the HT-1080-IDH1KD cell line; HT-1080 IDH1 knockdown viability, ATP luminescence, 48 h; Potency, µM (highest dose often 46.1 µM), for inactives: top-dose activity, negative = toxicity, hits mostly cytotoxic; actives 2% (n = 360,000); AID 686971, 2013;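 also: potency is read from the fitted curve at half-maximal effect; 0% = DMSO wells and -100% = cell-free medium wells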
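% activity derives from luminescence (CellTiter-Glo), normalised to DMSO and no-cell wells. HT-1080-IDH1KD cells, 750/well, had 48 h compound exposure at 37 °C.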
DT40 TDP1 no CPT: qHTS for Inhibitors of human tyrosyl-DNA phosphodiesterase 1 (TDP1): qHTS in cells in absence of CPT | DT40 Tdp1-/- hTDP1 cells, no CPT, ATP luminescence, 48 h | Potency, µM (highest dose often 46.2 µM), inactives show at the highest dose activity change, negative = growth inhibition, most hits filed as inhibitors | actives 15% (n = 420,000); also: potency is read from the fitted curve at half-maximal effect; nearly all actives have a fitted effect of over 55% in size
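Chicken DT40 Tdp1-/- cells stably complemented with human TDP1 were seeded at 400 cells/well with DMSO in place of 20 nM camptothecin. After compound pinning, cells grew at least 48 hr at 37 °C; viability read by CellTiter-Glo luminescence.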
TDP1 cell CPT: qHTS for Inhibitors of human tyrosyl-DNA phosphodiesterase 1 (TDP1): qHTS in cells in presence of CPT | actives 12% (n = 420,000) | Potency, µM (doses to about 46.2 µM), for the others: top-dose activity change, negative = growth inhibition, most hits filed as inhibitors | chicken DT40 Tdp1-/-;hTDP1 cells + 20 nM CPT, ATP luminescence, 48 h | AID 686979, 2013; also: potency is read from the fitted curve at half-maximal effect; nearly all actives have a fitted effect of over 55% in size
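Cell growth measured by CellTiter-Glo luminescence after a minimum 48 h, 37 C compound exposure with 20 nM CPT in Tdp1-knockout DT40 cells stably expressing hTDP1, seeded 400/well; qHTS titration format.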
IL1B secr inh: qHTS for Inhibitors of Inflammasome Signaling: IL-1-beta AlphaLISA Primary Screen. THP-1 LPS/ATP IL-1B secretion, AlphaLISA, 16 h; active compounds read low. activity change, % at 57.5 µM. actives 4.7% (n = 360,000); in the data active = activity change below about -50%; inconclusive = mostly about -30% to -49%
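THP-1 cells pretreated 1 hr with compounds (up to 57.5 uM final), then stimulated with LPS (250 ng/mL final) plus ATP (1.25 mM final); secreted IL-1B measured by AlphaLISA after 16 hr, decreased signal indicating inhibition.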
HT1080NT lethal: qHTS for induction of synthetic lethality in tumor cells producing 2HG: qHTS for the HT-1080-NT fibrosarcoma cell line; HT-1080-NT fibrosarcoma viability, CellTiter-Glo ATP luminescence, 48 h; Potency, µM (top dose mostly 46.1 µM), for the others: top-dose activity, negative = less viability, hits mostly cytotoxic; actives 1.6% (n = 360,000);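 also: NT is the 2HG producing partner of a matched IDH1 knockdown line; potency is read from the fitted curve at half-maximal effect; 0% = DMSO-treated cells and -100% = media-only wells without cells; nearly all actives have a fitted effect of over 55% in size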
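Fibrosarcoma NT cells, 750 per well in 5% FBS RPMI, were exposed to compound for 48 hours. Viability: CellTiter-Glo luminescence.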
Active calls of the source: *; ? = inconclusive; . = not tested or not shown; [ ] = remark or other dose. Rows were chosen to be rich in hits. Some 19% of all compounds tested hit in one or more screens of this group. Unless noted, calls follow the shape of the dose curve; as a rule, active = well fitted curve in the direction sought with a large enough effect; inconclusive = small, poorly fitted or top-dose-only effect, or another doubt; inactive = no such curve, though single readings can be large; an effect the other way counts as inactive or inconclusive. Unless noted, % is scaled to controls: 0 for no effect and ±100 for the full control effect.

SMILES	HT1080 IDH1KD tx	DT40 TDP1 no CPT	TDP1 cell CPT	IL1B secr inh	HT1080NT lethal
CCN(CC)C(=O)CSc1nc2cc(S(=O)(=O)N3CCOCC3)ccc2n1CC	1%	-15%	1%	0	1%
CCN(C[C@H]1N[C@@](Cc2ccccc2)(C(=O)OC)[C@H]2C(=O)N(Cc3ccccc3)C(=O)[C@@H]12)C(=O)C1CCCCC1	0%	13µM*	?	-18	0%
CCC(=O)Nc1cccc(-c2ccc(N3CCC(C)CC3)nn2)c1	-5%	23µM*	?	?	0%
C[C@H](NC(=O)OC(C)(C)C)c1nnc(SCC(=O)c2ccc(Cl)cc2)o1	-1%	21µM*	16µM*	12	-11%
O=C(NC1CCCCC1)C1c2ccccc2C(=O)N1Cc1ccc2c(c1)OCO2 (centres undefined)	1%	1%	-2%	-13	6%
COc1ccc(CN2C(=O)C(C)Nc3ncnc(N4CCOCC4)c32)cc1 (centres undefined)	15µM*	?	?	93	?
Clc1ccc(Cn2ncc3c(N4CCOCC4)ncnc32)cc1	-9%	23µM*	?	-11	-2%
CCOC(=O)C1CCN(Cc2cnc(NC(=O)OC)s2)CC1	3%	8%	-8%	18	-3%
Cc1ccc2c(C)cc[n+](CCCS(=O)(=O)[O-])c2c1	13%	-14%	-5%	-14	10%
CN(C)CC(C)(O)c1ccc2c(c1)CN(Cc1cccn1-c1ncccn1)CCO2 (centres undefined)	.	-14%	4%[9.04 µM]	.	.
COc1ccccc1CNc1nc(-c2ccco2)nn1C(=O)c1cc(OC)c(OC)c(OC)c1	.	-19%	-22%	.	.
Cc1cccc(CNC(=O)c2ccc(NC(=O)N3CC(C)Sc4ccccc43)cc2)c1 (centres undefined)	.	16µM*	21µM*	.	.
Cn1cccc1C1CCCN1CC(=O)Nc1ccc(C(N)=O)cc1 (centres undefined)	6%	10%	-10%	-10	0%
C[C@@H](NCCc1ccc(O)cc1)[C@@H](O)c1ccc(O)cc1	5%	-2%	8%	-5	16%
COCCn1c(=O)c(-c2ccc(F)cc2)nc2cnc(Oc3ccccc3)nc21	.	2%	-13%	.	.
COc1cc(-c2cc(C(=O)Nc3cc(S(=O)(=O)N4CCOCC4)ccc3C)c3ccccc3n2)cc(OC)c1OC	-2%	12µM*	16µM*	-5	-4%
Cc1cc(C)cc(-c2nnc(SCC(=O)c3c(N)n(C4CC4)c(=O)[nH]c3=O)o2)c1	3%	-11%	-4%	3	8%
O=C1C2CC=CCC2C(=O)N1c1n[nH]c(-c2ccccc2)n1 (centres undefined)	8%	12%	5%	33	17%
CCOC(=O)C1(C)CCCCCN1C(=O)c1ccc(N(C)C)cc1 (centres undefined)	13%	21µM*	?	2	21%
O=C(CN1CCCC1)Nc1cc(C(F)(F)F)cc(C(F)(F)F)c1	6%	-1%	-2%	-69*	?
O=C(NC12CC3CC(CC(C3)C1)C2)c1cccc([N+](=O)[O-])c1	-6%	-9%	-24%	-12	-2%
CCOc1ccc(NC(=O)CCn2cccn2)cc1	.	-15%	-24%	.	.
O=C(OC(C(=O)Nc1ccc(Cl)cc1C(F)(F)F)c1ccccc1)c1c(Cl)cccc1Cl (centres undefined)	-16%	13µM*	?	0	-7%
O=C(Nc1cc(Cl)cc2c1-c1ccc(Cl)cc1C2O)C(Cl)Cl (centres undefined)	-26%	?	23µM*	-61*	-12%
CS(=O)(=O)c1ccc(C(=O)Nc2cccc(-c3nc4ccccc4[nH]3)c2)cc1	-1%	26µM*	?	-19	-1%
O=[N+]([O-])c1ccc(NN=C2CC3CCC2C3)c([N+](=O)[O-])c1 (centres undefined)	9%	16µM*	18µM*	33	-4%
CC(O)(c1cccc(F)c1)c1nc(-c2ccc3ccccc3c2)cs1 (centres undefined)	?	23µM*	13µM*	0	?
